Measurements as given in PubChem BioAssay (NCATS).
Where “and” joins values, the source holds several entries; their conditions need not be identical. Equal values may be shown once. Inconclusive results are not listed. Where a structure was tested more than once in an assay, its records may differ in their call. Calls of active or inactive are those of the source. Calls follow the shape of the dose curve; as a rule, active = well fitted curve in the direction sought with a large enough effect; inconclusive = small, poorly fitted or top-dose-only effect, or another doubt; inactive = no such curve, though single readings can be large; an effect the other way counts as inactive or inconclusive.

Experiments:
[1] = molecular target: Metallo-beta-lactamase type 2 (Klebsiella pneumoniae) (UniProt C7C422); experiment: qHTS to identify inhibitors of the New Delhi Metallo-beta-lactamase (NDM): assay validation screen against the NCATS LOPAC Collection (AID 1794843);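 also: nitrocefin turnover by NDM-1 measured as 485 nm absorbance at plateau; series mostly up to about 38 µM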
Summary of the method: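 Enzyme 2 nM final, 50 mM HEPES pH 7.0, 1 uM ZnSO4, 0.01% Tween20; cpds in DMSO, preincub w/ enzyme; + nitrocefin (50 uM stock); A485 at plateau; no-enzyme column as blank.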

[2] = molecular target: Glutathione peroxidase 1 (Homo sapiens) (UniProt P07203); experiment: Primary qHTS Assay for Inhibitors of Recombinant Selenoprotein Glutathione Peroxidase 1 (GPX1) (AID 1845191); also: nearly all actives have a fitted effect of over 65% in size; also: potency is read from the fitted curve at half-maximal effect
Summary of the method: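 NADPH consumption tracked by fluorescence at 340/450 nm between t=0 and t=15 min, room temperature. Final mix: 10 nM GPX1, 100 nM glutathione reductase, 1 mM GSH, 0.5 mM NADPH, 0.5 mM cumene hydroperoxide, 0.01% BSA; 30 min compound–enzyme preincubation.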

[3] = molecular target: Phospholipid hydroperoxide glutathione peroxidase GPX4 (Homo sapiens) (UniProt P36969); experiment: Primary qHTS Assay for Inhibitors of Recombinant Selenoprotein Glutathione Peroxidase 4 (GPX4) (AID 1845192); also: nearly all actives have a fitted effect of over 65% in size; also: potency is read from the fitted curve at half-maximal effect
Summary of the method: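 NADPH consumption followed by fluorescence at 340/450 nm, t=0 and after 15 min at room temperature. Reaction started with cumene hydroperoxide (0.5 mM final) after 30 min compound–GPX4 preincubation; final 200 nM GPX4, 100 nM GR, 1 mM GSH, 0.5 mM NADPH.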

[4] = Primary fluorescence-based thiol-reactive (MSTI) qHTS assay for identification of artifact compounds. (AID 1845221);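 also: series mostly up to about 54 µM; thiol-reactive compounds lower the probe fluorescence signal; nearly all actives have a fitted effect of over 65% in size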
Summary of the method: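 A multi-concentration qHTS design tested compounds against 4 uM MSTI, pH 7.4 phosphate-buffered saline. Plates were protected from light for 1 h at room temperature before imaging fluorescence.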

[5] = system: Nanoluciferase (engineered Oplophorus gracilirostris luciferase); experiment: Primary Nanoluciferase (NLuc) qHTS assay for identification of artifact compounds. (AID 1845222); also: series mostly up to about 54 µM
Summary of the method: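 Compounds are pinned into diluted (1:55) conditioned medium of NLuc-expressing S16 cells and held 15 min at room temperature protected from light. Nano-Glo substrate follows, and luminescence is read 5 min later.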

[6] = Primary redox qHTS assay for identification of artifact compounds. (AID 1845223)
Summary of the method: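 Redox-cycling detection via DTT (250 uM final) oxidation coupled to Amplex Red (25 uM)/HRP (250 mU/mL) in HBSS. 15 min preincubation plus 30 min after DTT, room temperature. Ex/Em 525/598 nm; 4-parameter Hill fit against DMSO and 10 uM DA3003.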

[7] = Quantitative High-Throughput drug screen in 47 multiple myeloma cell lines against the NCATS MIPE library collection: FR4_PLB cell viability assay (AID 1918924; also: nearly all actives have a fitted effect of over 35% in size; also: potency is read from the fitted curve at half-maximal effect)
Summary of the method: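 Myeloma cells (500 per well) were exposed to MIPE 4.0 compounds by pin transfer and incubated 48 hours at 37C, 5% CO2. Viability was read as ATP by CellTiter-Glo luminescence, normalised to DMSO (100%) and media-only (0%) wells.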

[8] = Quantitative High-Throughput drug screen in 47 multiple myeloma cell lines against the NCATS MIPE library collection: EJM_DSMZ cell viability assay (AID 1918926; also: nearly all actives have a fitted effect of over 30% in size; also: potency is read from the fitted curve at half-maximal effect)
Summary of the method: (§1)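 Approved and investigational drugs from MIPE 4.0 were added by pin tool to 500 cells per well. After 48 hours at 37C, ATP-based CellTiter-Glo luminescence indicated remaining viability.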

[9] = Quantitative High-Throughput drug screen in 47 multiple myeloma cell lines against the NCATS MIPE library collection: AMO1_DSMZ cell viability assay (AID 1918927; also: nearly all actives have a fitted effect of over 30% in size; also: potency is read from the fitted curve at half-maximal effect)
Summary of the method: as §1

[10] = Quantitative High-Throughput drug screen in 47 multiple myeloma cell lines against the NCATS MIPE library collection: Delta47_JCRB cell viability assay (AID 1918925; also: nearly all actives have a fitted effect of over 45% in size; also: potency is read from the fitted curve at half-maximal effect)
Summary of the method: as §1

Measured: Potency

Chain of Metallo-beta-lactamase type 2 (Klebsiella pneumoniae) (C7C422 whole entry, looked up): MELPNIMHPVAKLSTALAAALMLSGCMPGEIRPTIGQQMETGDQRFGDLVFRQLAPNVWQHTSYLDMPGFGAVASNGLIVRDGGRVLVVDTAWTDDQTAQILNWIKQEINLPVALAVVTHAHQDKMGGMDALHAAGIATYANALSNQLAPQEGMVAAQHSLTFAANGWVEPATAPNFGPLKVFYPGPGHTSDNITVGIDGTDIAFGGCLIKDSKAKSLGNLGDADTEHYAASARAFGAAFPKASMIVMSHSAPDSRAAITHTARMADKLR
Chain of Phospholipid hydroperoxide glutathione peroxidase GPX4 (Homo sapiens) (P36969 whole entry, looked up): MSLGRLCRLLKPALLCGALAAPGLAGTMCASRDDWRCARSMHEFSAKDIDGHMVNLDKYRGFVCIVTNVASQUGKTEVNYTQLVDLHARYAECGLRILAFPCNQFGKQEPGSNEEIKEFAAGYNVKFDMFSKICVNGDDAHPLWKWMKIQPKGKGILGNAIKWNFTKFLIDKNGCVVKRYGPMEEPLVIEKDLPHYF
Chain of Glutathione peroxidase 1 (Homo sapiens) (P07203 whole entry, looked up): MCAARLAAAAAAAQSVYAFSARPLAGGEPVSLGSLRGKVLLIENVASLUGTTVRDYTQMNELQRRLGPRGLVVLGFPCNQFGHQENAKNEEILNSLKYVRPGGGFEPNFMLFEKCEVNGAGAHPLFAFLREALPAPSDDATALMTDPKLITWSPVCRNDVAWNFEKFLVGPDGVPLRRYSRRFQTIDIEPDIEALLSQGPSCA

CC(=O)NC[C@H]1CN(c2ccc(N3CCOCC3)c(F)c2)C(=O)O1
not listed: [10]
inactive: all other assays above

O=C1c2c(O)cc(O)cc2OC(c2ccc(O)c(O)c2)C1O (stereo not given)
not listed: [4] | [5] | [6]
inactive: all other assays above

CNC[C@H](O)c1ccc(O)c(O)c1
active: [7] 9.59 µM
inactive: [1] | [2] | [3] | [9]

Nc1nc(OCc2ccccc2)c2[nH]cnc2n1
inactive: [1] | [2] | [3] | [7] | [8]

CN(C)CCCC1(c2ccc(F)cc2)OCc2cc(C#N)ccc21 (stereo not given)
not listed: [8] | [10]
inactive: all other assays above

C[C@@H](c1ncncc1F)[C@](O)(Cn1cncn1)c1ccc(F)cc1F
not listed: [4] | [5] | [6]
inactive: all other assays above

CC(C)c1ccc2c(c1)c(SC(C)(C)C)c(CC(C)(C)C(=O)O)n2Cc1ccc(Cl)cc1
active: [10] 26.4 µM
inactive: [1] | [2] | [3] | [9]

O=c1c(O)c(-c2cc(O)c(O)c(O)c2)oc2cc(O)cc(O)c12
inactive: [1] | [2] | [3] | [10] | [8] | [9]

NC(=NCc1ccccc1)NC(=O)c1nc(Cl)c(N)nc1N
active: [10] 6.62 µM
inactive: [1] | [2] | [7]

CN(C)C(=O)[C@H](O)[C@H](Cc1ccccc1)NC(=O)c1cc2cc(Cl)ccc2[nH]1
active: [10] 4.18 µM | [9] 6.62 µM
not listed: [7] | [8]
inactive: all other assays above

Cc1cccc(C#Cc2ccccc2)n1
inactive: [1] | [2] | [3] | [7] | [10] | [9]

COc1ccccc1N1CCN(CCN(C(=O)C2CCCCC2)c2ccccn2)CC1
active: [10] 10.5 µM | [9] 2.96 µM
not listed: [6]
inactive: all other assays above

CC1(C)NC(=O)N(c2ccc([N+](=O)[O-])c(C(F)(F)F)c2)C1=O
inactive: [1] | [2] | [3] | [9]

O=C1c2ccccc2-c2n[nH]c3cccc1c23
active: [8] 0.0017 µM | [9] 20.9 µM
inactive: [1] | [2] | [3] | [7]

CCOC(=O)C1=C(O)C(=O)N(Cc2ccccc2)C1
inactive: [1] | [2] | [3] | [7] | [8] | [9]

CCN(CC)CCOc1ccc(Nc2ncc3cc(-c4c(Cl)cccc4Cl)c(=O)n(C)c3n2)cc1
active: [7] 0.935 µM | [10] 1.32 µM | [9] 0.166 µM
inactive: [1] | [2] | [3]

Cc1cc(O)c2c(c1)C(=O)c1cc(O)cc(O)c1C2=O
inactive: [1] | [2] | [3] | [10] | [9]
active: [7] 0.418 µM

Oc1ccc(-c2nc(-c3ccc(F)cc3)c(-c3ccncc3)[nH]2)cc1
active: [10] 5.9 µM
inactive: [1] | [2] | [3] | [9]

O=C(c1ccccc1)c1ccc2n1CCC2C(=O)O (stereo not given)
active: [10] 9.35 µM
inactive: [1] | [2] | [3] | [7]

O=c1c(O)c(-c2ccc(O)cc2O)oc2cc(O)cc(O)c12
inactive and 10.1 µM (active): [3]
inactive: [1] | [2] | [7]

O=c1ccc2ccc(O)c(O)c2o1
inactive: [1] | [2] | [3] | [7]
active: [10] 6.62 µM

C[C@@H](N)C1CCC(C(=O)Nc2ccncc2)CC1 (stereo not given in full)
inactive: [1] | [2] | [3] | [8] | [9]

O=C(O)c1cccnc1Nc1cccc(C(F)(F)F)c1
not listed: [4] | [5] | [6]
inactive: all other assays above

CCOC(=O)C(C)Oc1cccc2c(=O)n(CC(=O)Nc3ccc4c(c3)OCCO4)ccc12 (stereo not given)
active: [9] 16.6 µM
inactive: [1] | [2] | [3] | [8]

Nc1nc(N)c(N=O)c(OCC2CCCCC2)n1
inactive: [1] | [2] | [3]
active: [7] 18.7 µM | [10] 4.18 µM | [9] 13.2 µM

Cc1cc(Cl)ccc1OCCCC(=O)NO
active: [10] 2.96 µM
inactive: [1] | [2] | [3]

Cc1cccc(-c2[nH]ncc2-c2ccc3ncccc3n2)n1
active: [7] 0.118 µM
inactive: [1] | [2] | [3] | [8] | [9]

C[C@H](Cc1ccc(O)c(O)c1)[C@@H](C)Cc1ccc(O)c(O)c1
inactive: [1] | [2] | [3]
active: [7] 2.09 µM | [10] 16.6 µM | [9] 7.43 µM

c1cnc2cc3c(cc2n1)C1CNCC3C1
not listed: [4] | [10]
inactive: all other assays above

NCCCCNCCCN
inactive: [1] | [2] | [3] | [9]
active: [10] 23.5 µM

O=Nc1c(-c2c(O)[nH]c3cc(Br)ccc23)[nH]c2ccccc12
inactive: [1] | [2] | [3] | [7]
active: [10] 5.9 µM | [8] 14.8 µM | [9] 1.05 µM

Oc1ccc2ccccc2c1SSc1c(O)ccc2ccccc12
inactive: [1] | [2] | [3]
active: [7] 20.9 µM | [10] 16.6 µM | [9] 20.9 µM

Clc1ccc2c(N3CCN(CCCN4CCN(c5ccnc6cc(Cl)ccc56)CC4)CC3)ccnc2c1
inactive: [1] | [2] | [3] | [7] | [9]

CC(=O)N1CCN(c2ccc(OC[C@H]3CO[C@](Cn4ccnc4)(c4ccc(Cl)cc4Cl)O3)cc2)CC1
active: [10] 18.7 µM | [8] 8.33 µM | [9] 7.43 µM
inactive: [1] | [2] | [3]

O=C(CCc1ccc(O)cc1)c1c(O)cc(O)cc1O
inactive: [1] | [2] | [3]
active: [10] 0.118 µM | [9] 0.59 µM

O=c1cc(N2CCOCC2)oc2c(-c3ccccc3)cccc12
active: [7] 16.6 µM | [10] 1.48 µM
inactive: [1] | [2] | [3] | [9]

CC1(C)C(=O)N(CCN2CCC(C(=O)c3ccc(F)cc3)CC2)c2ccccc21
active: [10] 16.6 µM | [9] 6.62 µM
inactive: [1] | [2] | [3] | [7]

O=C1NC(=O)C(c2ccccc2[N+](=O)[O-])=C1Nc1ccc(O)c(Cl)c1
inactive: [1] | [2] | [3] | [8]

COc1cc2c(cc1OC)C1CC(=O)C(CC(C)C)CN1CC2 (stereo not given)
inactive: [1] | [2] | [3] | [7] | [10] | [8]

COc1cc(Nc2c(C#N)cnc3cc(OCCCN4CCN(C)CC4)c(OC)cc23)c(Cl)cc1Cl
active: [7] 23.5 µM | [10] 3.72 µM | [8] 23.5 µM | [9] 8.33 µM
not listed: [1]
inactive: all other assays above

CC1(C)CCC(C)(C)c2cc(NC(=O)c3ccc(C(=O)O)cc3)ccc21
inactive: [2] | [7]
active: [3] 10 µM | [10] 16.6 µM

CCC(C)(Oc1ccc(C2(c3ccc(OC(C)(CC)C(=O)O)cc3)CCCCC2)cc1)C(=O)O (stereo not given)
not listed: [1] | [6]
inactive: all other assays above

CN1C(C(=O)Nc2ccccn2)=C(O)c2sccc2S1(=O)=O
inactive: [2] | [3] | [7]

O=C(NC(Cc1cc(=O)[nH]c2ccccc12)C(=O)O)c1ccc(Cl)cc1 (stereo not given)
inactive: [2] | [3] | [7]

CN(C)[C@@H](CCOc1cccc2ccccc12)c1ccccc1
inactive: [2] | [3]
active: [7] 18.7 µM | [10] 18.7 µM

Cc1cc2c(s1)Nc1ccccc1N=C2N1CCN(C)CC1
active: [2] 16.1 µM
not listed: [1] | [4]
inactive: all other assays above

CC(C)C[C@H](NC(=O)[C@H](Cc1ccccc1)NC(=O)c1cnccn1)B(O)O
active: [7] 0.0093 µM | [8] 0.0166 µM
inactive: [2] | [3] | [4] | [5] | [6]

O=C(NOCC1CC1)c1ccc(F)c(F)c1Nc1ccc(I)cc1Cl
active: [7] 23.5 µM | [10] 20.9 µM | [9] 6.62 µM
not listed: [1] | [8]
inactive: all other assays above

Nc1cccc2c1CN(C1CCC(=O)NC1=O)C2=O (stereo not given)
inactive: [2] | [3] | [7] | [10]

CN(C)C(=O)COC(=O)Cc1ccc(OC(=O)c2ccc(N=C(N)N)cc2)cc1
inactive: [2] | [3] | [7]

CCCS(=O)c1ccc2nc(NC(=O)OC)[nH]c2c1 (stereo not given)
active: [7] 11.8 µM
not listed: [1] | [10]
inactive: all other assays above

CC(=O)Nc1ccc(O)cc1
inactive: [2] | [3]

Cc1nccn1CC1CCc2c(c3ccccc3n2C)C1=O (stereo not given)
not listed: [1] | [9] | [10]
inactive: all other assays above

NNc1nncc2ccccc12
inactive: [2] | [3] | [7]

CC(C)c1nc(CN(C)C(=O)N[C@H](C(=O)N[C@@H](Cc2ccccc2)C[C@H](O)[C@H](Cc2ccccc2)NC(=O)OCc2cncs2)C(C)C)cs1
inactive: [2] | [3] | [4] | [5]
active: [7] 11.8 µM
